From PubChem BioAssay AID1566 (Sanford-Burnham Center for Chemical Genomics, 2009)
Among all 290,000 compounds or so, about 1,800 (0.62%) were called active. This is one part of a sample in which actives are shown more often than they occur. A number with no mark means an inactive call. Rule as the data show it: active = inhibition above about 50%; inactive = the rest.

assay: NOD2 signaling inhibitors, cell-based, luminescence, uHTS, HEK293 (AID 1566); details: HEK293 NOD2/NF-kB luciferase reporter, at 4 µM, hits give high values

Row | SMILES | inhibition
1 | O=C(N/N=C/c1ccc([N+](=O)[O-])cc1)c1cc2ccccc2o1 | 30.1%
2 | COc1ccccc1/C=N/NC(=O)c1sc(C)nc1C | 6.4%
3 | CSc1nc(Oc2ccc3ccccc3c2)c2ccccc2n1 | -0.5%
4 | O=C(CC(Nc1ccc(Cl)cc1)C(=O)O)c1ccccc1 (configuration not stated) | 20.4%
5 | Cc1ccc(-n2c(C)cc(/C=N/NC(=O)c3ccncc3)c2C)c(C)c1 | 7%
6 | CN(C)N1C(N)=C(C#N)C(c2ccc(F)cc2)C2=C1CC(C)(C)CC2=O (configuration not stated) | -11.2%
7 | CCOC(=O)c1c(-c2ccc(C)cc2)csc1NC(=O)CCSc1nnc2ccccn12 | 53.9% (active)
8 | CCCn1ncc(CN2CCCC(C(=O)c3cccc(OC(C)C)c3)C2)c1C (configuration not stated) | -35.2%
9 | COc1ccccc1NC(=O)CSC1=NC(=O)C(Cc2ccccc2)C(=O)N1 (configuration not stated) | -3%
10 | Cc1ccc(C)c(C(=O)CSc2n[nH]c(-c3ccncc3)n2)c1 | 11%
11 | CN(C)CCNC(=S)NC1CCCCC1 | 8.6%
12 | O=C(N/N=C/c1cc([N+](=O)[O-])ccc1O)NC12CC3CC(CC(C3)C1)C2 | 64% (active)
13 | COc1ccc(-c2nn(-c3ccccc3)cc2/C=N/O)cc1 | 9.4%
14 | CN(C1=C(NC(=O)c2ccccc2)C(=O)c2ccccc2C1=O)C1CCS(=O)(=O)C1 (configuration not stated) | -12.3%
15 | COCc1cc(C)nc(SCC(=O)Nc2ccccc2N2CCOCC2)c1C#N | 40%
16 | O=C(OCCCN1CCOCC1)c1ccc(O)c(O)c1 | 11.1%
17 | CCOC(=O)c1sc2ccccc2c1OC(=O)c1ccccc1 | 27.7%
18 | COc1ccc(S(=O)(=O)Nc2ccc3c(c2)OCCO3)cc1OC | 4%
19 | CCC(=O)N1CCN(c2ccc(NC(=S)NC(=O)COc3ccccc3)cc2)CC1 | 8.2%
20 | O=C(c1ccc(Br)c([N+](=O)[O-])c1)N1CCN(Cc2ccccc2)CC1 | 10%
21 | O=[N+]([O-])c1ccc(Nc2ccccc2O)c2nonc12 | 16%

Row | SMILES | inhibition
22 | CC(=O)c1sc(NC(=O)C2(F)C(F)(F)C(F)(F)C(F)(F)C(F)(F)C2(F)F)nc1C | 55.2% (active)
23 | COc1cc(C(O)P(=O)(OC2CCCCC2)c2ccc(N(C)C)cc2)cc(OC)c1OC (configuration not stated) | 0.5%
24 | COc1ccc(N(CC(=O)N/N=C/c2ccc(N(C)C)cc2)S(=O)(=O)c2ccccc2)cc1 | -57%
25 | Cc1nc(N2CCN(C(=O)CCC(=O)O)CC2)c2c(C)c(C)sc2n1 | 13.1%
26 | Cc1nc2scc(C)n2c(=O)c1S(=O)(=O)Nc1ccc(N2CCOCC2)cc1 | 14.2%
27 | CC(C)C(c1nnnn1C1CCCCC1)N1CCOCC1 (configuration not stated) | 0.1%
28 | Cn1c(=O)n(CC(=O)O)c(=O)c2c1nc1n2CCCN1CCc1ccccc1 | 4.6%
29 | O=C(N/N=C/c1cc([N+](=O)[O-])ccc1O)C12CC3CC(CC(C3)C1)C2 | 15%
30 | CCCNC(=O)Cn1cnc2sc(C(=O)N3CCN(CCC)CC3)c(C)c2c1=O | 24.6%
31 | Cc1csc2c(N3CCN(C(=O)Nc4ccc(OC(F)(F)F)cc4)CC3)ncnc12 | 10.4%
32 | COc1ccc(NS(=O)(=O)c2ccc3c(c2)OCCO3)cc1OC | 52.2% (active)
33 | Clc1ccc(/C=C/c2nc(Cl)c(-c3ccc(Cl)cc3)c(Cl)n2)cc1 | 15.1%
34 | COc1ccc(NC(=S)NCCc2ccccc2)c(C)c1 | 1.7%
35 | OCCCCCNc1ncnc2ccccc12 | 40.1%
36 | CCN(CC(=O)Nc1c(F)cccc1F)C(=O)CCc1c[nH]c2ccccc12 | -24.9%
37 | COc1ccccc1C(=O)NCCC(=O)NCCOc1ccccc1 | 16.2%
38 | COc1ccc(F)cc1CN1CCN(c2ncnc3scc(-c4ccccc4)c23)CC1 | 19.8%
39 | CCOC(=O)C1CCN(c2ncnc3c2cnn3-c2ccc(OC)cc2)CC1 | 23.8%
40 | CCN=C1NN=C(c2cc(C)n(CCc3ccccc3)c2C)CS1 | 0.1%
41 | CCOC(=O)C1CCN(c2ncnc3c2cnn3-c2ccc(Cl)cc2)CC1 | 57.5% (active)
42 | Cc1cc2c(s1)c1cnn(Cc3ccccc3F)c(=O)c1n2C | 10.1%

Row | SMILES | inhibition
43 | Cc1ccc(-c2cn3cc(C)ccc3n2)cc1 | 71.8% (active)
44 | COc1cccc(CNC(=O)C2CCC(=O)N(C3CC3)C2)c1OC (configuration not stated) | -2.5%
45 | O=C(Nc1cccc2ccccc12)c1ccccc1Cl | -7.8%
46 | O=C(NCc1cccc(C(F)(F)F)c1)C1CC(c2c(Cl)cccc2Cl)=NO1 (configuration not stated) | -28.5%
47 | Cc1ccc(S(=O)(=O)N/N=C\c2ccc([N+](=O)[O-])o2)cc1C | 33.4%
48 | Cc1ccc(/C=C(/NC(=O)c2ccccc2)C(=O)NC(Cc2c[nH]c3ccccc23)C(=O)O)cc1 (configuration not stated) | 9.4%
49 | CCOc1ccc(/C=N/n2c(C)nnc2C)cc1OC | 8%
50 | CCS(=O)(=O)N1CCN=C1SCc1cccc(F)c1 | 8.5%
51 | O=C1OCCC1Sc1nnc(-c2ccc3c(c2)OCO3)o1 (configuration not stated) | 28%
52 | Cc1nnsc1C(=O)NC1CCCc2c1cnn2-c1cc(F)cc(F)c1 (configuration not stated) | 21.9%
53 | O=S(=O)(Nc1cccc(-c2cn3cccnc3n2)c1)c1ccccc1 | 4.2%
54 | Nc1ccc(-c2nc3c(Cl)c(N)ccc3[nH]2)cc1 | -6.6%
55 | O=C(CN1C(=O)NC2(CCCC2)C1=O)N1CCN(S(=O)(=O)c2ccccc2Br)CC1 | 3.9%
56 | COc1ccc(-n2c(C)cc(/C=C3/SC(=S)N(C)C3=O)c2C)cc1 | 24.3%
57 | Nn1c(-c2ccc(F)cc2)nc2ccccc2c1=O | 12.9%
58 | CCn1c(CNc2ccc(Cl)cc2)nnc1SCC(=O)OC1CCCCC1 | 4.4%
59 | CCOc1ccc(-c2[nH]ncc2-c2ccc(Cl)cc2)c(O)c1 | 17.2%
60 | CC(C(=O)Nc1cc([N+](=O)[O-])ccc1Cl)N1CCN(c2ccc(O)cc2)CC1 (configuration not stated) | 1.4%
61 | Cc1ccccc1-n1c(C)cc(/C=N/Nc2ccc([N+](=O)[O-])cn2)c1C | -29.9%
62 | CCN(CC(=O)N(CC(C)C)c1c(N)n(CC(C)C)c(=O)[nH]c1=O)Cc1nc2ccccc2c(=O)[nH]1 | 13.4%
